# From PubChem
# TbREL1 primary – TbREL1 inhibition, primary screen; P86926; AID 1117264; inhibition, % at 9.66 µM; TbREL1 RNA ligation, FRET fluorescence; actives 0.49% (n = 89,000);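 active = inhibition above the mean inhibition across all screened compounds plus 3 SD, cut at about 11% in these data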;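 also: 0% = plate median of test wells and 100% = NSC42067 control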
# Target sequence (P86926 whole entry, looked up): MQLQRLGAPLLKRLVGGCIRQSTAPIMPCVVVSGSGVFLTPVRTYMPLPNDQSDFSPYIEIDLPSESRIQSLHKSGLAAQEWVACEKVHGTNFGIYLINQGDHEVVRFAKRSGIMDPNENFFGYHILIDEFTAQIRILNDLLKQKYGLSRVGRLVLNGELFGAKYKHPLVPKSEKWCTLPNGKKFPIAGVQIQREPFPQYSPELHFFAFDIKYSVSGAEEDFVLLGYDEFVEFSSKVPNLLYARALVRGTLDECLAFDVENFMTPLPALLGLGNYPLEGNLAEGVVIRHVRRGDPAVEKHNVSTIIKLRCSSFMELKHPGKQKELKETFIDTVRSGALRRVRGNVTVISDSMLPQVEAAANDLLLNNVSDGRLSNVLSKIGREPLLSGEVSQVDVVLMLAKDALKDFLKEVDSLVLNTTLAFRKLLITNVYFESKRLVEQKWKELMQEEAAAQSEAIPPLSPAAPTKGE
# TbREL1 conf – TbREL1 inhibition, confirmation. shares compounds with TbREL1 primary. TbREL1 RNA ligation, FRET fluorescence. inhibition, % at 9.66 µM. actives 37% (n = 390). AID 1117282;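 active = mean inhibition across replicates above a set limit taken from the earlier primary screen, cut at about 11% in these data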;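 also: 0% = REL1 with substrate and DMSO and 100% = REL1 plus control inhibitor NSC42067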
# An asterisk follows results filed as active. Only a selection was taken, and hits are over-represented in it overall.
SMILES,TbREL1 primary,others
COCCCNCCOc1ccc(C)cc1[N+](=O)[O-],4,
O=C(Nc1cccc(Br)c1)OC1CC2CC1[C@H]1CCCCN1C2 (some centres undefined),6,
COc1ccc(N2CCN(CCCNC(=O)Cn3c(=O)c4cccn4c4cccnc43)CC2)c(OC)c1,-7,
O=C(O)c1cc(Sc2ccc(Br)cc2)nc2ccccc12,0,
CCOc1cc(C(=O)Nc2ccc(S(=O)(=O)Nc3cc(C)on3)cc2)cc(OCC)c1OCC,61*,TbREL1 conf=2
COc1ccccc1N(Cc1ccccc1)S(=O)(=O)c1cccc(C(=O)NC2CC(C)(C)NC(C)(C)C2)c1,11*,TbREL1 conf=14*
Cc1ccc(-c2nc(C3CCCN(S(=O)(=O)c4ccc(C)c(C)c4)C3)no2)cc1 (centres undefined),-2,
Oc1ccc(CNc2ccc(C(F)(F)F)cc2F)c2cccnc12,13*,TbREL1 conf=-3
CC(=O)c1ccc2c(c1)OCCOCCOCCO2,2,
Cc1ccc(C2(C)NC(=O)N(CC(=O)NCCC3=CCCCC3)C2=O)cc1 (centres undefined),-1,
CC(C)C[C@H]1CN=C(Nc2ccccc2)N1CCC1CCCC1,11,
CCOc1ccc(-n2c(SCC(=O)Nc3cc4oc5ccccc5c4cc3OC)nnc2-c2cccc(Cl)c2)cc1,1,
CC(=O)NS(=O)(=O)c1ccc(NC(=O)/C=C/c2ccco2)cc1,15*,TbREL1 conf=12*
O=C(Nc1ccc(F)cc1)OCCN1CCN(Cc2ccccc2)CCC1=O,-3,
Cc1cc(Cl)c(OCCN2C(=O)NC(C)(C)C2=O)c(Br)c1,-1,
O=C(/C=C/c1cccnc1)c1ccc([N+](=O)[O-])cc1,11*,TbREL1 conf=11
Brc1cccc(Cn2ccc3ccc(-c4ccc5ccn(Cc6cccc(Br)c6)c5c4)cc32)c1,4,
CSCCCNC(=O)Cn1nc(Cc2ccncc2)c2ccccc2c1=O,-4,
Cc1ccc(OCCn2c(=O)sc3ccccc32)cc1,3,
COc1c(O)cc2oc(-c3ccc(O)cc3)cc(=O)c2c1O,-2,
CC(C)(C)OC(=O)N1CCC(N[C@@H](Cc2c[nH]c3ccccc23)C(=O)NCCc2c[nH]c3ccccc23)(C(=O)NC2CCCCC2)CC1,3,
O=C(Nc1nc(-c2ccco2)c(-c2ccco2)s1)c1cnccn1,20*,TbREL1 conf=3
CC(C)NCCOCCOc1ccc(Cl)cc1Br,2,
COc1ccc(C2=Nn3c(nnc3C3CCCCC3)SC2)cc1,-1,
Cn1c(=O)oc2cc(S(=O)(=O)N3CCN(CCO)CC3)ccc21,1,
SMILES,TbREL1 primary,others
COC(=O)C1=C(C)N(Cc2ccccc2C(F)(F)F)C(=NCc2ccc3c(c2)OCO3)NC1c1cccc(Cl)c1 (centres undefined),14*,TbREL1 conf=14*
COc1ccc(CN2C(=O)[C@]3(NCCc4c3[nH]c3ccc(OC)cc43)c3cc(F)ccc32)cc1,-3,
CCOC(=O)[C@]12CCCC=C1N(CCCOC)C(=O)[C@@H]2CC(=O)NCc1ccc(C)o1,-8,
Cc1cc(C(=O)Nc2ccc(F)cc2)n(-c2ccccc2)n1,7,
O=C(O)c1ccc(S(=O)(=O)c2ccc3c(c2)C(=O)N(CC2CCCO2)C3=O)cc1 (centres undefined),1,
CC[C@@H](C)[C@@H]1CN([C@@H](C)CN2CCC[C@H]2CN2C(N)=NC[C@@H]2Cc2ccccc2)C(=N)N1CCCC1CCCC1,3,
COc1cccc(=O)c2c(C)n(-c3ccc(C(=O)O)cc3)c(C)c12,23*,TbREL1 conf=12*
COC(=O)[C@]12C[C@H](CC(=O)NCCC(C)C)C(=O)N(CCc3ccc(OC)c(OC)c3)C1=C[C@H](COCc1ccccc1)O[C@@H]2C,-2,
CSCCC(NC(=O)COc1ccccc1)C(=O)N1CCN(c2ccccc2O)CC1 (centres undefined),42*,TbREL1 conf=3
Cn1c(CNc2ccccc2F)nc2ccccc21,-1,
Cc1cccc(C)c1N1C(=O)CC(N2CCN(S(=O)(=O)c3ccccc3F)CC2)C1=O (centres undefined),3,
Cc1ccc(Cn2cc(/C=C/C(=O)O)c(-c3ccccc3)n2)cc1,0,
CC(=O)c1ccc(NC(=O)CSc2ccc(-c3ccco3)nn2)cc1,-2,
CC(=O)N1CCc2cc(S(=O)(=O)NC3CCN(C(=O)OCc4ccccc4)CC3)ccc21,-1,
COC(=O)C1=C(C)N(Cc2ccccc2)C(=NCc2ccccc2)N[C@H]1c1cccc(F)c1,14*,TbREL1 conf=15*
Nc1ccc(C(=O)O)cc1[N+](=O)[O-],0,
Nc1ccc(C(=O)c2cccs2)cc1,0,
Cc1ccc(C(C(=O)NC2CCCCC2)N(C(=O)Cc2c[nH]c3ccccc23)c2ccccc2C)o1 (centres undefined),-1,
COc1cccc2cc3c(nc12)C[C@@H]1CCCC(=O)N2CCC[C@@]12C3,-3,
CCC(=O)NC1=C(NC(C)c2ccccc2)C(=O)c2ccccc2C1=O (centres undefined),0,
CCC(=O)N1CCC(C(=O)NC2CCCc3ccccc32)CC1 (centres undefined),-1,
CC(=O)NC(Cc1ccc2c(c1)OCO2)C(=O)N1CCCC1 (centres undefined),1,
CCOC(=O)[C@@]12CCC3=C1N(CCC3)C(=O)[C@H](CC(=O)NCC1CCCCC1)C2,-5,
O=C1c2ccccc2C(=O)N1CCOc1ccccc1,0,
Nc1cc(S(=O)(=O)c2ccc(O)c(N)c2)ccc1O,-2,
SMILES,TbREL1 primary,others
Cn1c(N=Nc2ccc(N3CCOCC3)cc2)[n+](C)c2ccccc21,23*,TbREL1 conf=27*
O=C(NCCc1c[nH]c2ccccc12)OCc1cn(-c2ccc(F)cc2F)nn1,1,
COc1ccccc1NS(=O)(=O)c1cccc(C(=O)NCc2ccccn2)c1,2,
CC(C)c1ccc(NC(=O)O[C@@H]2CC[C@@]34CCCN3C(=O)CCC[C@H]4C2)cc1,1,
Cc1sc2nc(COC(=O)CNC(=O)c3ccc(F)cc3Cl)[nH]c(=O)c2c1C,6,
COc1ccc(/C=C/C(=O)OCC(=O)c2ccc3c(c2)NC(=O)CO3)c(OC)c1,1,
Cc1ccccc1N(C)C(=O)C1CCCN1S(=O)(=O)c1cccc2cccnc12 (centres undefined),0,
CN1CCN(C2CCN(Cc3ccc(O)c4ncccc34)CC2)CC1,17*,TbREL1 conf=8
CCCCNC(=O)NCC1CCN(Cc2ccc(OC)cc2)CC1,5,
COc1ccccc1CNC(=O)N(CCc1c(C)[nH]c2ccccc12)Cc1cccs1,2,
Nc1ccc2c(c1)OCCOCCOCCOCCOCCO2,14*,TbREL1 conf=4
Cc1ccccc1CN1CCCCC(NC(=O)C2CCCCC2)C1=O (centres undefined),1,
Cc1onc(-c2ccccc2)c1C(=O)Nc1ccc(S(=O)(=O)N2CCCCC2)cc1,0,
C(=C\c1ccccc1)/CSc1nnc(Cc2cccs2)n1-c1ccccc1,1,
